Where “and” joins values, the source holds several entries; their conditions need not be identical. Equal values may be shown once. More than one record can exist for a structure, and the calls need not agree. Calls of active or inactive are those of the source. The calls were made as follows: active = hit-call score of the fitted dose curve at least 0.9, where 1 is the maximum; inactive = score below 0.9.

A short description of test [1]: ATG_E_Box_CIS: Attagene CIS-FACTORIAL HepG2 Assay for human Enhancer Box (E-box) (AID 2282936). The following applies: HepG2 E-box cis-reporter transcription, actives raise or lower the signal. The procedure, abridged: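 DMSO served as negative control and baseline for bidirectional fitting. Human hepatoma HepG2 cells, transiently transfected with cis-reporter constructs, were dosed 24 h; reporter mRNA read by RT-PCR and capillary electrophoresis.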

Test [2] is described as follows: ATG_M_61_CIS: Attagene CIS-FACTORIAL HepG2 Assay for M61 Transcription Factor (Internal Marker) (AID 2282937). The following applies: HepG2 Attagene CIS-FACTORIAL M61 internal marker reporter; actives raise or lower the signal. The method in brief: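 Endogenous transcription factor activity in HepG2 is read through transiently transfected cis-element reporter units. After 24 h dosing, RNA undergoes reverse transcription, PCR and primer extension with 6-FAM before capillary electrophoresis; DMSO-referenced bidirectional fit.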

Test [3] can be described thus: ATG_EGR_CIS: Attagene CIS-FACTORIAL HepG2 Assay for human Early Growth Response 1 (EGR1) (AID 2282938). The following applies: HepG2 Attagene CIS-FACTORIAL EGR reporter mRNA; actives raise or lower the signal. The procedure, abridged: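 Activity is taken as induction or loss of reporter mRNA versus DMSO, fitted bidirectionally. Transcripts from cis-regulated reporter units in transiently transfected HepG2 were measured after 24 h by RT-PCR with capillary electrophoresis.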

Test [4] in a line: ATG_ERE_CIS: Attagene CIS-FACTORIAL HepG2 Assay for Estrogen Response Element (ERE) (AID 2282940). The following applies: HepG2 ERE cis-reporter, Attagene RNA transcript; actives raise or lower the signal. The procedure, abridged:
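HepG2 cells transiently transfected with multiplexed cis-element reporter units, measuring endogenous transcription factor activity; ERE reporter mRNA quantified after 24 h exposure by RT-PCR, fluorescent labelling, HpaI digestion and capillary electrophoresis. Bidirectional change versus DMSO.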

A short description of test [5]: ATG_Ets_CIS: Attagene CIS-FACTORIAL HepG2 Assay for human Erythroblast Transformation Specific (ETS) (AID 2282941). As to conditions: HepG2 ETS cis-reporter transcription, actives raise or lower the signal. The procedure, abridged: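 After transient cis-reporter transfection, HepG2 cells receive test chemical for 24 h. Reporter mRNA levels, measured by RT-PCR and capillary electrophoresis fluorescence, are analysed bidirectionally relative to the DMSO baseline.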

Test [6] deals with Hepatocyte nuclear factor 3-beta (Homo sapiens) (UniProt Q9Y261). The test can be described thus: ATG_FoxA2_CIS: Attagene CIS-FACTORIAL HepG2 Assay for human Forkhead box A2 (FOXA2) (AID 2282942). The following applies: HepG2 cis-reporter transcription factor activity, 24 h; actives raise or lower the signal. The method in brief:
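Reporter transcript induction is measured by fluorescence after capillary electrophoresis of RT-PCR products from HepG2 cells exposed 24 h. Cis-regulated reporter units report endogenous factor activity; curves fitted both directions against DMSO.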

Test [7] can be described thus: ATG_FoxO_CIS: Attagene CIS-FACTORIAL HepG2 Assay for human Forkhead box O (FoxO) (AID 2282943). As to conditions: HepG2 Attagene cis-reporter, FoxO element, mRNA; actives raise or lower the signal. The method in brief:
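HepG2, transient MRTU transfection (cis element, endogenous TFs). Dose 24 h. TriZol RNA → oligo(dT) RT → PCR → 6-FAM primer extension → HpaI cut → CE. Gain/loss vs DMSO.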

Test [8] is described as follows: ATG_GATA_CIS: Attagene CIS-FACTORIAL HepG2 Assay for human GATA Binding Protein (AID 2282944). The following applies: HepG2 GATA cis-element reporter, Attagene multiplex mRNA; actives raise or lower the signal. The procedure, abridged:
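HepG2 cells transiently transfected with multiplexed cis-element reporter units measure endogenous GATA activity; after 24 h compound exposure, reporter mRNA quantified by RT-PCR and capillary electrophoresis. Changes fitted in both directions vs DMSO.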

Test [9] can be described thus: ATG_GLI_CIS: Attagene CIS-FACTORIAL HepG2 Assay for human Zinc Finger Protein GLI1 (AID 2282945). As to conditions: HepG2, Attagene cis-factorial reporter mRNA, GLI element; actives raise or lower the signal. The method in brief:
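Bidirectional curve fits relative to DMSO, using reporter mRNA levels from RT-PCR plus capillary electrophoresis. Cells were HepG2 transiently carrying cis-regulated reporter constructs, harvested 24 h after dosing.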

Test [10] in a line: ATG_GRE_CIS: Attagene CIS-FACTORIAL HepG2 Assay for human Glucocorticoid Response Elements (GRE) (AID 2282947). As to conditions: HepG2 GRE cis-reporter, Attagene multiplex mRNA; actives raise or lower the signal. The procedure, abridged:
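Assay uses human hepatoma HepG2 cells transfected with cis-promoter reporter units, exposed 24 h. mRNA from reporters detected by RT-PCR plus capillary electrophoresis; DMSO serves as negative control and baseline.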

The nature of test [11]: ATG_ISRE_CIS: Attagene CIS-FACTORIAL HepG2 Assay for human Interferon Regulatory Factor 1 (IRF1) binding to an Interferon-Stimulated Response Element (ISRE) (AID 2282948). As to conditions: HepG2 ISRE cis-reporter (Attagene), mRNA transcription readout; actives raise or lower the signal. The method in brief: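 Quantitation relies on labelled RT-PCR fragments separated by capillary electrophoresis. Human HepG2 cells bearing cis-promoter reporter constructs were treated 24 h; DMSO served as baseline for bidirectional fitting.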

A short description of test [12]: ATG_M_32_CIS: Attagene CIS-FACTORIAL HepG2 Assay for M32 Transcription Factor (Internal Marker) (AID 2282949).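 Also: background control marker of the multiplexed CIS panel rather than a real target.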 As to conditions: HepG2 Attagene cis-factorial M32 reporter, mRNA; actives raise or lower the signal. The procedure, abridged: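 Internal background marker read-out: RT-PCR/capillary electrophoresis fluorescence of reporter transcripts from transiently transfected HepG2 cells after 24 h chemical exposure. Activity fitted bidirectionally relative to DMSO negative control.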

The target of test [13] is Hypoxia-inducible factor 1-alpha (Homo sapiens) (UniProt Q16665). The test can be described thus: ATG_HIF1a_CIS: Attagene CIS-FACTORIAL HepG2 Assay for human Hypoxia Inducible Factor 1 (HIF1A) (AID 2282951). The following applies: HepG2 Attagene cis-factorial HIF1a reporter transcription; actives raise or lower the signal. The procedure, abridged:
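Fluorescence intensity of capillary-separated, 6-FAM-labelled reporter amplicons gives mRNA induction in HepG2 cells carrying transfected cis-promoter reporter units; cells exposed 24 h, responses fitted up or down from DMSO.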

For test [14], the target named is Hepatocyte nuclear factor 6 (Homo sapiens) (UniProt Q9UBC0). Kind of test: ATG_HNF6_CIS: Attagene CIS-FACTORIAL HepG2 Assay for human Hepatocyte Nuclear Factor 6 (HNF6) (AID 2282952). As to conditions: HepG2 Attagene cis-factorial HNF6 reporter transcription; actives raise or lower the signal. The procedure, abridged: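 Multiplexed mRNA reporter assay in transfected HepG2; 24 h dosing; RT-PCR plus capillary electrophoresis fluorescence; DMSO-referenced bidirectional curve fitting.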
Chain of Hepatocyte nuclear factor 6 (Homo sapiens) (Q9UBC0 whole entry, looked up): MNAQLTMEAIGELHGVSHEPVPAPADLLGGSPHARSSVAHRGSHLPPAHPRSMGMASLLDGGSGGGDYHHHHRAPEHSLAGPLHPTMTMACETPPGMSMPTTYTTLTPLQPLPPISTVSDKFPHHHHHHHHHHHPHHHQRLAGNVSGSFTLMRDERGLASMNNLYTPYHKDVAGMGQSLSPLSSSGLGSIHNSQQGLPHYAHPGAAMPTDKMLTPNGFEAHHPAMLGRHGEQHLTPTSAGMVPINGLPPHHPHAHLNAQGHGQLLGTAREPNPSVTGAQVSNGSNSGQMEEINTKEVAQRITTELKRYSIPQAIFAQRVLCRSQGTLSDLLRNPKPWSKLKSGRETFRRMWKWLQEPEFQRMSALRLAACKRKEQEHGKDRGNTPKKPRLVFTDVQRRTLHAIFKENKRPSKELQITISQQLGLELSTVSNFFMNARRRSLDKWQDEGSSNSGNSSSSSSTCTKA

Test [15] addresses Heat shock factor protein 1 (Homo sapiens) (UniProt Q00613). The test can be described thus: ATG_HSE_CIS: Attagene CIS-FACTORIAL HepG2 Assay for human Heat Shock Transcription Factor 1 (HSE) (AID 2282953). As to conditions: HepG2 HSE cis-reporter, Attagene RNA transcription; actives raise or lower the signal. The procedure, abridged:
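HepG2 cells transfected with cis-promoter reporter units sensing endogenous transcription factor activity; reporter mRNA quantified 24 h post-dose by RT-PCR and capillary electrophoresis of 6-FAM-labelled products. Bidirectional fitting against DMSO.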

Test [16] is described as follows: ATG_MRE_CIS: Attagene CIS-FACTORIAL HepG2 Assay for human Metal Responsive Element (MRE) (AID 2282954). As to conditions: HepG2 MRE cis-reporter transcription, Attagene multiplex; actives raise or lower the signal. The procedure, abridged: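 After a 24 h chemical exposure, transiently transfected HepG2 cells yield RNA whose reporter sequences are amplified, FAM-labelled and sized by capillary electrophoresis. Curves are fitted bidirectionally relative to DMSO.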

Test [17] in a line: ATG_PBREM_CIS: Attagene CIS-FACTORIAL HepG2 Assay for human Phenobarbital-responsive Enhancer Module (PBREM) (AID 2282955). As to conditions: HepG2 PBREM cis-reporter, Attagene multiplexed transcription; actives raise or lower the signal. The procedure, abridged: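 Cells were transfected with cis-element reporter units and treated for 24 h, after which RNA was extracted and reporter transcripts measured by RT-PCR and capillary electrophoresis.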

Test [18] is described as follows: ATG_M_06_CIS: Attagene CIS-FACTORIAL HepG2 Assay for M06 Transcription Factor (Internal Marker) (AID 2282950). As to conditions: HepG2 Attagene CIS-FACTORIAL M06 internal marker reporter; actives raise or lower the signal. The method in brief: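 Internal background marker within multiplexed cis-reporter HepG2 system. Cells transiently transfected, dosed 24 h; reporter mRNA measured by RT-PCR, HpaI digestion and capillary electrophoresis. Bidirectional fit relative to DMSO.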

The target in test [19] is Bile acid receptor (Homo sapiens) (UniProt Q96RI1). Kind of test: ATG_IR1_CIS: Attagene CIS-FACTORIAL HepG2 Assay for human Nuclear Receptor Subfamily 1 Group H Member 4 (NR1H4), IR1 submotif (AID 2282946). As to conditions: IR1 reporter transcription, actives raise or lower the signal. The procedure, abridged: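 Cells (human HepG2) carry transiently transfected cis-promoter reporter transcription units. Compounds are incubated 24 h, total RNA is reverse-transcribed and amplified, and labelled fragments are resolved by capillary electrophoresis. Curves use DMSO as baseline.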
Chain of Bile acid receptor (Homo sapiens) (Q96RI1 whole entry, looked up, the tested form may be a part): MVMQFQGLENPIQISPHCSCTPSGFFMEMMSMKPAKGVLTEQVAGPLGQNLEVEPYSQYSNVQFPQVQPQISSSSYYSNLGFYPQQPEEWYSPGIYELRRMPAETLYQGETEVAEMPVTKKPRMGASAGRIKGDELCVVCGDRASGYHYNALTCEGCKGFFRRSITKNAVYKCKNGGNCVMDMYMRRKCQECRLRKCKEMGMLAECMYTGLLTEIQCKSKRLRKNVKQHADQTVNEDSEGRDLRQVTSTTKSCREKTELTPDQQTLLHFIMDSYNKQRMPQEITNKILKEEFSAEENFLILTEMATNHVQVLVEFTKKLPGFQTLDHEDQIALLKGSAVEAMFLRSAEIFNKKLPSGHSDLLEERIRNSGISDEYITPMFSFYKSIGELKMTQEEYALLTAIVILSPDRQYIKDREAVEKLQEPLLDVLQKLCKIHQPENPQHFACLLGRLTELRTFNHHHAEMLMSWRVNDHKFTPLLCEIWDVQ

Chain of Hepatocyte nuclear factor 3-beta (Homo sapiens) (Q9Y261 whole entry, looked up): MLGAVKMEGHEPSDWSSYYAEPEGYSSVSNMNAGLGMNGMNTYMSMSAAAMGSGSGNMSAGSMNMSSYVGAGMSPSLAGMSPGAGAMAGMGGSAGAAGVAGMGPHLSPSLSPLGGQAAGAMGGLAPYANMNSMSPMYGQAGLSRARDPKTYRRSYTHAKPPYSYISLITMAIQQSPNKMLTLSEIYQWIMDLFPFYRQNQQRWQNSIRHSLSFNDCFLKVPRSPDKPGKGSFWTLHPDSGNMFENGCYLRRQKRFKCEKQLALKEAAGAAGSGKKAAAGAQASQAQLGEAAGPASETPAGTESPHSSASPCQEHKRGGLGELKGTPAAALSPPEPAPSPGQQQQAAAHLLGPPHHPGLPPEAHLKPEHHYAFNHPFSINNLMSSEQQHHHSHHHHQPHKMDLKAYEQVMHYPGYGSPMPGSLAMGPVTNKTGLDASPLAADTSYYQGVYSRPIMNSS
Chain of Heat shock factor protein 1 (Homo sapiens) (Q00613 whole entry, looked up): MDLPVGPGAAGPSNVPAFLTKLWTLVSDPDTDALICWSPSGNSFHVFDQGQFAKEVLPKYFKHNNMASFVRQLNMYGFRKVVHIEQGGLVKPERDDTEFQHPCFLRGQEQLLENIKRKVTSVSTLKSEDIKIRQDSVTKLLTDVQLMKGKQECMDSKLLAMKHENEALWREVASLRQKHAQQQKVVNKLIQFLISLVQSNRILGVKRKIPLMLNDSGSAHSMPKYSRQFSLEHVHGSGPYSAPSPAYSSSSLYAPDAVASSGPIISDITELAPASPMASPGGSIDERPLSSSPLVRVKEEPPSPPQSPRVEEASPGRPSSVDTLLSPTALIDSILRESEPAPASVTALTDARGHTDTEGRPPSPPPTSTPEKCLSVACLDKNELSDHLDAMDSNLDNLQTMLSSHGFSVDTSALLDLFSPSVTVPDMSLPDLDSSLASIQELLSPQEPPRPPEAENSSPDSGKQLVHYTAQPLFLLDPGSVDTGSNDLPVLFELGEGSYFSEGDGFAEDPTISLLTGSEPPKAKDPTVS
Chain of Hypoxia-inducible factor 1-alpha (Homo sapiens) (Q16665 whole entry, looked up): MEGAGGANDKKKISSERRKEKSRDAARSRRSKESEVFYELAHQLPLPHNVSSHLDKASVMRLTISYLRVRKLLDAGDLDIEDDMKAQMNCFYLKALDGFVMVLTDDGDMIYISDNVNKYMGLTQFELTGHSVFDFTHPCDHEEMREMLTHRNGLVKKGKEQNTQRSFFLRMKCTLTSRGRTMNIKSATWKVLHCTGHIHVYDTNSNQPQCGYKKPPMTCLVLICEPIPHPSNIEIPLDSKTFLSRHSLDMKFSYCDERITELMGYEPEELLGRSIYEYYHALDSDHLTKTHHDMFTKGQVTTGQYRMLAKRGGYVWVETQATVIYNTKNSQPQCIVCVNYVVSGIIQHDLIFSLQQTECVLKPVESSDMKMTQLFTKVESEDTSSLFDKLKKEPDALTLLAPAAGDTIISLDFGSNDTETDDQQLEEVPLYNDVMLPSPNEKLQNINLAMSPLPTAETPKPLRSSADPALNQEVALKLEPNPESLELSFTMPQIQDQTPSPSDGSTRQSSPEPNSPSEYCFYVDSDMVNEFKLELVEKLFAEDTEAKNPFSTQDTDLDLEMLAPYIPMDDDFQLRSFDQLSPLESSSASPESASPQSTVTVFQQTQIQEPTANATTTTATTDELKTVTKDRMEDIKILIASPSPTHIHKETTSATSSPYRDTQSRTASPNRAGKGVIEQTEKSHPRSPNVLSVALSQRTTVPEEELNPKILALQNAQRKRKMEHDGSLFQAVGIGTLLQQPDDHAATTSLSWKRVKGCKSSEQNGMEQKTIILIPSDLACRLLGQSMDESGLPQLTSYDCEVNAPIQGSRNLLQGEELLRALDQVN

On to `CCOC(=O)C(O)(c1ccc(Cl)cc1)c1ccc(Cl)cc1`, for which the result in test [1], in [2], in [3], in test [5], in [6] and in test [7] was inactive. For the same compound, the compound was called inactive in test [8], in test [9], in test [10], in test [11], in test [12] and in [14]. The compound was classed as inactive in test [15] and in [17]. Also, the AC50 is 2.98 µM (active) in [4], 0.836 nM (active) in test [13] and 11.1 µM (active) in test [16].
On to `Cc1ccccc1CO[C@@H]1C[C@@]2(C(C)C)CC[C@]1(C)O2`, for which the result in test [1], in [2], in test [3], in [5], in [6] and in [7] was inactive. Besides, the call in test [8], in test [9], in [11], in [12], in [18] and in [13] was inactive. Besides, the compound was called inactive in test [14], in [15], in test [16] and in [17].
On to `CC(C)(O)C(=O)Nc1ccc([N+](=O)[O-])c(C(F)(F)F)c1`, for which the outcome in test [1], in test [2], in [3], in test [4], in test [5] and in test [6] was inactive. Besides, the compound was classed as inactive in test [7], in [8], in test [9], in [11], in test [12] and in test [13]. Further, the call in test [14], in test [15], in test [16] and in [17] was inactive. The AC50 in [15] is 77 µM (active).
For the compound `O=S(=O)(O)C(F)(F)C(F)(F)C(F)(F)C(F)(F)F`, the outcome in [1], in test [2], in test [3], in test [4], in test [5] and in test [6] was inactive. Moreover, the result in [7], in [8], in test [9], in test [10], in test [11] and in test [12] was inactive. For the same compound, the compound was classed as inactive in [13], in test [14], in [15], in test [16] and in test [17].
`c1ccc(-c2ccccc2)cc1`: the outcome in test [1], in [2], in [3], in test [5], in test [6] and in [7] was inactive. Also, the call in [8], in test [9], in [19], in test [10], in test [12] and in test [13] was inactive. The call in test [14], in [15] and in test [16] was inactive. Further, the AC50 in test [4] was 81.8 µM (active); in test [11] it was 110 µM (active).
For the compound `CCC(=O)O[C@H]1CC[C@H]2[C@@H]3CCC4=CC(=O)CC[C@]4(C)[C@H]3CC[C@]12C`, the outcome in [1], in test [2], in [5], in [6], in test [7] and in test [8] was inactive. The outcome in test [9], in test [10], in test [11], in [12], in test [18] and in test [13] was inactive. Also, the compound was classed as inactive in test [14] and in test [17]. Besides, the concentration at half-maximal activity (AC50) was 100 µM (active) and 77.1 µM (active) and 129 µM (active) in test [3]; 9.04 nM (active) and 9.14 nM (active) and 8.84 nM (active) in test [4]; 187 µM (active) in test [6]; 135 µM (active) and 185 µM (active) in test [7]; 140 µM (active) in [8]; 157 µM (active) in test [10]. For the same compound, the AC50 in [11] is 100 µM (active) and 131 µM (active); in [13], 100 µM (active) and 122 µM (active); in test [14], 169 µM (active) and 187 µM (active); in test [15], 159 µM (active) [middle of 4 runs]; in test [16], 136 µM (active) [middle of 4 runs]; in [17], 136 µM (active) and 100 µM (active).

As a reminder, the AC50 is the midpoint of the concentration-response curve, whichever way the signal moves.

Values taken from PubChem BioAssay (EPA / NIEHS).
